# Pol iota inh – blocks human DNA polymerase iota activity; Q9UNA4; Pol iota fluorescent replication assay, 10 min; 1% of 390,000 active; Potency, µM (top dose mostly 115 µM), without a hit: top-dose activity, negative = inhibition, actives largely listed as inhibitors; AID 588590; further: potency means the concentration at half of the fitted maximal effect
#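 Fluorescent replication assay read twice, at 0 min and 10 min after adding 50 nM (final) substrate. Enzyme (10 nM) and compounds were first incubated 15 min at room temperature; enzyme-free buffer wells were negative controls.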
# POLB inh – blocks human DNA polymerase beta activity | AID 485314 | Potency, µM (series often up to 114 µM), for the others: at the highest dose activity change, negative = inhibition, most hits filed as inhibitors | P06746 | Pol beta primer extension/strand displacement, fluorescence kinetic | 1.3% of 340,000 active; further: potency means the concentration at half of the fitted maximal effect; on the % scale 0 is the no-effect control and ±100 the full control effect
#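 Preincubation: enzyme (10 nM) with compound, 15 min, RT. Reaction: substrate added to 50 nM final. Reads: 0 and 10 min. Analysis: normalized, Hill fit.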
# PI5P4Ka inh – inhibitors of human PI5P4K alpha; P48426; PI5P4Kalpha enzyme, ADP-Glo luminescence, 60 min; hits give low values; max response, %; 1.2% of 330,000 active; active means max response of -50% or lower; inconclusive means between -30% and -50%; inactive means -30% or higher; further: value at the top dose of about 77 µM; on the % scale 0 is the no-effect control and ±100 the full control effect
#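 Controls without substrate or without enzyme flank wells where PI5P4Kalpha converts substrate using 5 microM ATP (final). Incubation lasts 60 minutes at room temperature; ADP formed is read by ADP-Glo luminescence.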
# POLK inh – inhibitors of human DNA polymerase kappa | Q9UBT6 | purified Pol kappa, fluorescent DNA synthesis assay, 10 min | Potency, µM (doses to about 107 µM), for inactives: top-dose activity, negative = inhibition, usual class: inhibitors | 0.53% of 400,000 active; further: potency means the concentration at half of the fitted maximal effect; on the % scale 0 is the no-effect control and ±100 the full control effect
# Target sequence (Q9UBT6 whole entry, looked up): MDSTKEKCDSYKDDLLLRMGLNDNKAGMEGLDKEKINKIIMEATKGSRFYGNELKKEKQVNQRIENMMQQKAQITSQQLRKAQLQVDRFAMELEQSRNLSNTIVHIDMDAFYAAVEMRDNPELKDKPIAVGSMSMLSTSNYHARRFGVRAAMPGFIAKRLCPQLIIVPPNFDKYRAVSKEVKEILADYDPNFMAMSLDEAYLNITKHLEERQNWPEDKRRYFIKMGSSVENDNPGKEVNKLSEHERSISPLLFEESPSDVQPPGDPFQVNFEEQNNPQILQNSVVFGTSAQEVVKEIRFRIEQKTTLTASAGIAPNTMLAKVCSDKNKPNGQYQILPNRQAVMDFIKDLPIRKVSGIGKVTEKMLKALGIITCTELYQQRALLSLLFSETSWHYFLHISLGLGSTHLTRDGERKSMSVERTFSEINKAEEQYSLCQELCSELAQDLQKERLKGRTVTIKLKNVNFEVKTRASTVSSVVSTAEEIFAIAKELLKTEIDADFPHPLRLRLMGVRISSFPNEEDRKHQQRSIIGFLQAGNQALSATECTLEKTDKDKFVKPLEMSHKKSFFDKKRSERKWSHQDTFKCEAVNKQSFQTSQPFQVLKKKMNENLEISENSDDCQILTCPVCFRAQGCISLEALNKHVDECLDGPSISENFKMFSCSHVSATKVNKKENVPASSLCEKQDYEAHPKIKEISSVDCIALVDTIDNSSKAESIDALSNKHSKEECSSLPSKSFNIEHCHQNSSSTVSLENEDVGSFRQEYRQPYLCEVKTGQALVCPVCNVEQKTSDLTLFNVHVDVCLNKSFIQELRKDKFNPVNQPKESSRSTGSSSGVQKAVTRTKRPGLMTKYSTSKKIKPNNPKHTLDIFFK
#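 50 nM final substrate added after 15 min RT preincubation of 10 nM Pol kappa with compound; fluorescence read at 0 and 10 min.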
# Pol eta inh – DNA polymerase eta (human) inhibition; Q9Y253; recombinant Pol eta, fluorescent DNA replication assay; Potency, µM (top dose mostly 114 µM), for the others: at the highest dose activity change, negative = inhibition, most hits filed as inhibitors; 1.2% of 390,000 active; further: potency means the concentration at half of the fitted maximal effect; on the % scale 0 is the no-effect control and ±100 the full control effect
#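 Pol eta (10 nM) was preincubated with compounds for 15 min at room temperature, after which fluorescent replication substrate (50 nM final) was added to start the reaction. Fluorescence was read kinetically at 0 and 10 min.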
# WRN helicase inh – WRN helicase (human) inhibition; WRN helicase unwinding, fluorescent forked duplex, kinetic; Potency, µM (highest dose often 114 µM), without a hit: at the highest dose activity change, negative = inhibition, hits mostly inhibitors; 0.46% of 360,000 active; AID 651768; further: potency means the concentration at half of the fitted maximal effect; on the % scale 0 is the no-effect control and ±100 the full control effect; nearly all actives have a fitted effect of over 55% in size
#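 WRN at 20 nM final was preincubated with compound for 15 min at room temperature; reaction started with 100 nM forked duplex oligonucleotide carrying fluorophore and quencher plus 2 mM ATP (final). Unwinding followed kinetically by red fluorescence (ex 525/em 598 nm).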
# * marks the source's active call; other numbers are inactive results; ? = inconclusive; · = not tested or not shown; ! = repeats disagree; [ ] = dose if it differs, or a comment. In the library only some 2.8% were active in any assay of this set; here they are far more common. Unless noted, the call rests on the fitted dose curve; in most records, active means well fitted curve in the direction sought with a large enough effect; inconclusive means small, poorly fitted or top-dose-only effect, or another doubt; inactive means no such curve, though single readings can be large; an effect the other way counts as inactive or inconclusive.
SMILES,Pol iota inh,POLB inh,PI5P4Ka inh,POLK inh,Pol eta inh,WRN helicase inh
Cc1ccc(C)c(N2CCN(S(=O)(=O)c3ccc4[nH]c(=O)ccc4c3)CC2)c1,?,28.2µM*,-17.5,-0.7%,?,-5.0%
Clc1ccc(OCc2nc(-c3ccc(-n4cccc4)cc3)no2)cc1,89.1µM*,0.1%,·,-22.2%,-8.9%,·
O=c1[nH]c(/C=C\c2cccc(F)c2)nc(O)c1[N+](=O)[O-],-0.1%,?,-55.3*,-7.2%,?,-30.1%
NNC(=O)c1ccc2[nH]c3c(c2c1)CCCC3,-9.8%,4.0%,-5.5,11.5%,-16.8%,-0.2%
COc1ccc(N2CC(NC(=O)CCCc3ccccc3)CC2=O)cc1 (centres undefined),-12.8%,-15.4%,·,-0.2%[60.1 µM],6.9%,·
O=C(Nc1ccccc1C(F)(F)F)C1CCN(c2nnc(-n3cccc3)s2)CC1,7.9%,?,·,-3.1%,-6.7%,·
Cc1ccc(NC(=O)COc2cccc(/C=C3\SC(=S)N(CCC(=O)O)C3=O)c2)cc1Cl,50.1µM*,?,0.6,79.4µM*,44.7µM*,-15.0%[11.6 µM]
Cc1cc(C(=O)CSc2nc3ccc(Cl)cc3[nH]2)c(C)n1Cc1ccco1,22.4µM*,·,-28.7,?,-0.9%,-13.9%
CCc1nnc(NS(=O)(=O)c2ccc(NC(=S)NC(=O)c3ccccc3)cc2)s1,5.5%,6.6%,-20.1,-1.4%,-9.5%,-25.3%
CCSc1nnc(N2C(=O)c3ccc(C(=O)c4ccc(C(=O)O)cc4)cc3C2=O)s1,-0.7%,12.8%,-85.3*,-12.2%,4.2%,1.0%
CCOc1ccccc1NC(=O)Cn1c(=O)n(CCCC(=O)NCCOC)c(=O)c2cc(OC)c(OC)cc21,89.1µM*,36.8%,·,?,-3.9%,·
COc1ccc(NC(=S)N(CCCN2CCOCC2)C(C)c2cc3cccc(OC)c3o2)cc1 (centres undefined),42.3%,-1.0%,3.3,-2.9%,-21.7%,-6.9%
Nn1cnnc1N/N=C/c1ccc(Cl)c([N+](=O)[O-])c1,3.16µM*,?,-8.7,-6.5%,-10.3%,-7.4%[57.1 µM]
CCN(CC(=O)Nc1ccccc1C(F)(F)F)C(=O)CCc1nc2ccccc2c(=O)[nH]1,5.5%,12.4%,4.4,-15.9%,1.8%,0.9%
CC(C)CC1C(C#N)=C(N)Oc2n[nH]c(-c3ccccc3)c21 (centres undefined),45.1%,-18.7%,-56.9*,-2.1%,-28.2%,-14.1%
O=C(O)CC/C(=N/NC(=O)c1cn(-c2ccccc2)nc1-c1ccccc1)C(=O)O,25.1µM*,0.9%,-3.1,-2.9%,-9.6%,-4.2%[57.1 µM]
O=C(CN1C(=O)C2(SCC(=O)N2c2ccc(F)cc2)c2ccccc21)NC1CCCCC1 (centres undefined),16.2%,1.3%,·,-8.6%,-17.7%,·
NC(=O)CSc1nc2scc(-c3ccco3)c2c(=O)n1-c1ccccc1,11.2µM*,?,-70.5*,44.7µM*,79.4µM*,?
COc1ccc(-n2cccc2/C=C2/NC(=O)N(c3cccc(Cl)c3)C2=O)cc1,18.1%,17.9%,-11.6,-2.0%,-1.4%,-5.8%
Cc1scc(C(=O)NCc2ccco2)c1-c1ccccc1,?,22.4µM*,·,-13.2%,?,-26.8%[57.1 µM]
Cc1ccc(CNC(=O)CCCN2C(=O)CCn3nc(-c4cccn4C)cc32)cc1,-19.4%,9.3%,·,-15.3%[60.1 µM],1.9%,·
O=C(O)CCc1nnc(SCC(=O)Nc2cccc(C(F)(F)F)c2)[nH]c1=O,61.2%,19.4%,0.0,2.3%,-13.7%,-8.6%[57.1 µM]
COc1ccc(Cl)cc1NC(=O)CCn1nc(C)cc1C,?,31.6µM*,·,-28.5%,-15.4%,·
CC[n+]1ccccc1/C=C1\Sc2ccc(C)cc2N1C,?,70.8µM*,-0.1,3.3%[60.1 µM],-9.0%,-18.1%
Nc1ccc2c(c1)C=C/C2=C\c1ccccc1,-8.9%,·,·,-21.1%,·,·
SMILES,Pol iota inh,POLB inh,PI5P4Ka inh,POLK inh,Pol eta inh,WRN helicase inh
Cc1csc(=O)n1CCC(=O)OCC(=O)Nc1cc(Cl)ccc1[N+](=O)[O-],?,·,-1.8,-16.3%,-10.9%,-10.6%
Cc1oc2ncnc(N3CCCCC3)c2c1C(=O)NCC1CCN(Cc2ccccc2F)CC1,-23.2%,17.9%,·,-4.5%,2.8%,·
COc1cc(N)c(NC(=O)/C=C/c2nc3cc(OC)c(OC)cc3[nH]2)cc1OC,45.5%,·,·,-4.2%,·,·
O=C(Nc1cccnc1)c1ccc2ccccc2c1O,101.6%,6.6%,-4.1,0.5%,-13.4%,-10.3%
COc1cc(/C=C2\SC(=S)N(NS(=O)(=O)c3ccc(C)cc3)C2=O)cc(OC)c1OC,-23.2%,12.6%,-16.6,-18.9%,-2.4%,-29.8%
Brc1ccc(-c2nn3c(-c4ccccn4)nnc3s2)o1,?,22.4µM*,·,?,79.4µM*,?
COc1ccc(-n2c3c(cc(-c4nc(-c5ccc(Cl)cc5)cs4)c2=O)C(=O)CC(C)(C)C3)cc1,20.3%,-8.5%,·,7.1%,-15.1%,·
O=C1CC(SC(=S)C2CCCC2=O)C(=O)N1 (centres undefined),·,·,-80.1*,·,7.08µM*,35.5µM*
COc1ccc(-n2c(NC(=O)c3ccc(Br)o3)c(C#N)c3nc4ccccc4nc32)cc1,·,31.6µM*,·,·,·,·
O=c1c2c(nc3cc(-c4ccc(F)cc4)[nH]n13)CCCC2,?,17.8µM*,-13.2,-21.2%,?,?
CCCCSc1nc(O)c(C2OC(=O)c3c2ccc(OC)c3OC)c(=O)n1C (centres undefined),?,40.4%,-1.4,3.0%,-2.4%,-21.1%
CCc1ccc2nc(NC(=O)c3ccc(N4C(=O)CCC4=O)cc3)sc2c1,7.3%,27.2%,-1.5,-14.4%,-15.1%,-2.5%
CSc1nsc2nc(=O)c(/C=C3\C(C)=Nc4ccc(C)cc43)c(N)n12,9.1%,-9.2%,-68.2*,-15.2%,?,?
CCCCCCSc1nc(O)c(C2OC(=O)c3c2ccc(OC)c3OC)c(=O)n1-c1ccccc1 (centres undefined),?,-20.2%,-22.6,-27.4%,17.8µM*,-29.3%[57.1 µM]
COc1ccc(C)cc1NC(=O)CSc1nc2scc(C)c2c(=O)[nH]1,?,5.3%,-26.0,-2.5%,-1.2%,6.6%
COc1c2c(c(C)c3c1C(=O)OC3)O[C@@]1(C)CC[C@@]3(O)C(C)(C)OC(=O)CC[C@]3(C)[C@H]1C2,?,?,-18.4,-37.1%,44.7µM*,-6.4%[11.6 µM]
O=C(NCC(c1ccc2c(c1)OCO2)N1CCN(c2ccccc2)CC1)c1ccc(F)c(F)c1 (centres undefined),29.9%,-18.4%,·,-3.9%[60.1 µM],?,·
Cc1oc2cc3oc(=O)c(CC(=O)N[C@H](C(=O)N[C@@H](C(=O)O)c4ccccc4)C(C)C)c(C)c3cc2c1C,79.4µM*,-1.7%,0.3,?,-16.2%,-15.2%
Cc1ccc(/C=C2\SC(=S)N(c3cccnc3)C2=O)o1,?,3.4%,1.1,50.1µM*,-15.8%,-9.0%
CCc1ccc(OCC(=O)NNC(=O)c2ccc(NC(=O)C3CC3)cc2)cc1,79.4µM*,31.6µM*,-0.2,-8.2%,?,-34.8%
Cc1nn(C(C)C(=O)NCc2ccccc2F)c(=O)c2nn(-c3ccccc3)c(C)c12 (centres undefined),41.8%,-23.8%,10.4,-11.5%,-18.8%,1.7%[57.1 µM]
CN(C)c1ccc(NC(=O)Cn2c(SCc3ccc(F)cc3)nc3cccnc32)cc1,-4.7%,17.8µM*,·,-7.4%[60.1 µM],-13.8%,·
CCCCN(C(=O)c1cc(-c2ccc(F)cc2)nc2ccccc12)c1c(N)n(CCCC)c(=O)[nH]c1=O,25.4%,·,-3.8,-17.3%,-2.7%,9.0%

# From PubChem BioAssay
